Arbovirus inh = antivirals against arbovirus infection; 0.37% of 200,000 active; inhibition, % at 10 µM; arbovirus infection cell-based antiviral screen; in the data active = inhibition above about 30%
ROMK primary = modulates human ROMK potassium channel activity; 2% of 130,000 active; P48048; AID 1918; B-score at 10 µM; Tet-inducible ROMK, thallium flux fluorescence; actives lie on both sides;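 active = signal ratio slope over the read window, or its plate-corrected B-score, at least 3 SD from the plate mean, either direction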;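 also: B-score of the F/F0 ratio slope over 7 to 12 s after thallium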
Target sequence (P48048 whole entry, looked up): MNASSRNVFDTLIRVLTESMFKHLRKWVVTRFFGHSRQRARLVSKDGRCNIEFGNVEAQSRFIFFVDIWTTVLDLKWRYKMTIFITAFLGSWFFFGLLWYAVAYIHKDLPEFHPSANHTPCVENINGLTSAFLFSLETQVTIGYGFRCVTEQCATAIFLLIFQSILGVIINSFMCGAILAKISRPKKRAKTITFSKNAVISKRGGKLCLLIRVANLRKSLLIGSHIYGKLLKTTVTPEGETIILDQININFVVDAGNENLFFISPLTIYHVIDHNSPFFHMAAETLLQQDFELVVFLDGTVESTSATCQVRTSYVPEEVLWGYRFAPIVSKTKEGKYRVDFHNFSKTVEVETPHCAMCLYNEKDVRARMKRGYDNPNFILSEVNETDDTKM
PERK inh = human PERK inhibition, primary cell-based screen | Q9NZJ5 | CHO PERK-DD fusion, SEAP luminescence translation reporter | inhibition, % at 5.6 µM | 0.17% of 220,000 active | AID 1416;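 active = inhibition above the mean inhibition of all tested compounds plus 3 SD, set separately per screening campaign, cut at about 2.9% in these data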;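 also: PERK kinase domain activated by AP20187 dimerizer at 100 nM; 0% = DMSO with dimerizer and 100% = rapamycin at 8.4 µM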
WT yeast gro inh = growth inhibition of WT yeast, mitochondrial fusion screen; mitochondrial fusion phenotypic screen, WT strain; inhibition, % at 10 µM; 2.1% of 190,000 active; AID 1362; in the data active = inhibition above about 58%; tested in S. cerevisiae
ROMK hit retest = human ROMK channel modulation, retest confirmation | shares compounds with ROMK primary | ROMK thallium flux, fluorescence ratio; stronger effect = lower value | normalized thallium flux (F/F0 slope) at 10 µM | 54% of 3,000 active | AID 1917;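 active = Flux at 10 µM at least 3 SD below or above vehicle control mean in one or both replicates; inconclusive = no clear call, values can overlap the other calls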
Numbers without * were called inactive. Shown are actives, neighbours in structure and some others; about 3.3% of the full set was active somewhere.

What do the screens show for `Cc1csc2c(N3CCN(C(=O)Nc4ccc(OC(F)(F)F)cc4)CC3)ncnc12`?
PERK inh: 0; ROMK hit retest: 0.072

What do the screens show for `O=C1C2C(c3cccc(/C=C/c4ccccc4)c3)CC=CC2C(c2ccc(C(F)(F)F)cc2)N1Cc1ccccc1` (stereo not drawn)?
ROMK hit retest: 0.087

Results for CC(/C=C/c1ccccc1)=N\NC(N)=S ?
Arbovirus inh: -1; ROMK primary: -0.41; PERK inh: 0; WT yeast gro inh: 18

How did CC1CCC(C(C)C)C(OC(=O)Cn2c(-c3ccccc3)[n+](C)c3ccccc32)C1 (stereo not drawn) do in these assays?
Arbovirus inh: -28; ROMK primary: -6.3*; PERK inh: 0; WT yeast gro inh: 40; ROMK hit retest: 0.039*

What do the screens show for `O=C(Nc1ccc2ccccc2c1)N1CCN(c2ncccc2C(F)(F)F)CC1`?
Arbovirus inh: -7; ROMK primary: -3.9*; PERK inh: 0; WT yeast gro inh: 18; ROMK hit retest: 0.062*

How did COCCNC(=O)Cn1cc(S(=O)(=O)N2CCN(c3ccccc3F)CC2)c2ccccc2c1=O do in these assays?
Arbovirus inh: -1; ROMK primary: -2.3*; PERK inh: 0; WT yeast gro inh: -3; ROMK hit retest: 0.075

How did COc1ccc(/C=C2/C(=O)OCc3cc(OC)c(OC)cc32)cc1 do in these assays?
Arbovirus inh: -24; ROMK primary: 2.6*; PERK inh: -1; WT yeast gro inh: -4; ROMK hit retest: 0.088

How did CC1(C)CC(=O)C2=C(C1)OC(N)=C(C#N)C2CCc1ccccc1 (stereo not drawn) do in these assays?
Arbovirus inh: 5; ROMK primary: -5.1*; PERK inh: 1; WT yeast gro inh: -7; ROMK hit retest: 0.072

What do the screens show for `COc1ccc(CCNC(=O)CCc2ccc(S(=O)(=O)NC(C)C)cc2)cc1`?
Arbovirus inh: 2; ROMK primary: 0.4; PERK inh: -1; WT yeast gro inh: 20

What do the screens show for `CC1(C)Cc2nc(NC3CCCCC3)c(C#N)cc2CO1`?
Arbovirus inh: 5; ROMK primary: -2.5*; PERK inh: 1; WT yeast gro inh: -2; ROMK hit retest: 0.072

How did CC12COC3(P(=O)(c4ccccc4)c4ccccc4)CC1CCC23CP(=O)(c1ccccc1)c1ccccc1 (stereo not drawn) do in these assays?
Arbovirus inh: -12; ROMK primary: -2.9*; PERK inh: 0; WT yeast gro inh: -2; ROMK hit retest: 0.051*

What do the screens show for `CCCCc1ccc(NC(=S)NCc2cccs2)cc1`?
Arbovirus inh: -37; PERK inh: -1; WT yeast gro inh: 8

What do the screens show for `CC1CCCC(C)N1C(=O)c1cccc2c1-c1ccccc1/C2=N/O` (stereo not drawn)?
Arbovirus inh: -3; ROMK primary: -1.8; PERK inh: 0; WT yeast gro inh: 15

Results for CC(C)(C)C(O)(CC#CCN1CCCC1)c1ccccc1 (stereo not drawn) ?
Arbovirus inh: 1; ROMK primary: -0.57; PERK inh: 1; WT yeast gro inh: -14

Results for COC(=O)Cn1c2ccccc2c2nc(=O)cc(C)n21 ?
Arbovirus inh: -3; ROMK primary: -0.81; PERK inh: 2; WT yeast gro inh: -1

Results for CC(=O)Nc1nc(-c2ccc([N+](=O)[O-])cc2)cs1 ?
Arbovirus inh: -4; ROMK primary: -0.72; PERK inh: 0; WT yeast gro inh: 9

What do the screens show for `Cc1cccn2c(NCc3ccc4c(c3)OCO4)c(-c3ccc(O)cc3)nc12`?
Arbovirus inh: 0; ROMK primary: -0.62; PERK inh: 0; WT yeast gro inh: -13

How did COc1cc(S(=O)(=O)NCCOC23CC4CC(CC(C4)C2)C3)c(OC)cc1Cl do in these assays?
Arbovirus inh: 3; PERK inh: 1; WT yeast gro inh: 15

What do the screens show for `COc1ccc(C2NCCc3c2[nH]c2ccccc32)cc1CN1CCc2cc(OC)c(OC)cc2C1C` (stereo not drawn)?
ROMK primary: -3.8*; PERK inh: -2; ROMK hit retest: 0.055*

What do the screens show for `Cc1cccc(NC(=O)CC2C(=O)NC3CCCCC3N2C(=O)c2ccccc2Cl)c1` (stereo not drawn)?
PERK inh: -1

How did O=C(NC(=S)Nc1ccccc1N1CCCC1)c1cccc(F)c1 do in these assays?
Arbovirus inh: 9; ROMK primary: -0.017; PERK inh: 0; WT yeast gro inh: 21

What do the screens show for `CCC(C)Sc1nc2c(c(=O)[nH]c(=O)n2C)n1CC(O)COc1ccccc1C` (stereo not drawn)?
Arbovirus inh: 4; ROMK primary: -3.5*; PERK inh: -1; WT yeast gro inh: -22; ROMK hit retest: 0.066*

How did Cn1c(-[n+]2c(-c3ccccc3)cc(-c3ccccc3)cc2-c2ccccc2)nc2cc([N+](=O)[O-])ccc21 do in these assays?
Arbovirus inh: 12; PERK inh: 0; WT yeast gro inh: 34; ROMK hit retest: 0.06*

Results for O=C(c1cccc(COc2cccc3ccccc23)c1)N1CCCC1 ?
Arbovirus inh: 1; ROMK primary: -3.5*; PERK inh: 0; WT yeast gro inh: 45; ROMK hit retest: 0.087

How did CC(=O)N1CCN(C(=S)c2ccc(-c3ccc(Cl)cc3)o2)CC1 do in these assays?
Arbovirus inh: -3; ROMK primary: -2.5*; PERK inh: 1; WT yeast gro inh: -11; ROMK hit retest: 0.055*

Results for CC(=O)Nc1cccc(Oc2ncnc3scc(-c4ccccc4)c23)c1 ?
Arbovirus inh: 45*; PERK inh: 0; WT yeast gro inh: 41; ROMK hit retest: 0.061*

How did O=C1c2ccccc2NC(c2ccc(-c3cccc([N+](=O)[O-])c3)o2)N1O (stereo not drawn) do in these assays?
Arbovirus inh: -21; ROMK primary: -3.6*; PERK inh: 0; WT yeast gro inh: -11; ROMK hit retest: 0.061*

What do the screens show for `Cc1ccccc1OC1=NS(=O)(=O)c2ccccc21`?
Arbovirus inh: -3; ROMK primary: -2.6*; PERK inh: 1; WT yeast gro inh: -17; ROMK hit retest: 0.064*

How did Cc1cc(N2CCCCC2)nc(NCc2ccccc2)n1 do in these assays?
Arbovirus inh: -20; PERK inh: 0; WT yeast gro inh: 20; ROMK hit retest: 0.065*

How did Cc1nc2ccccn2c1/C(O)=C1\C(=O)C(=O)N(CCCN(C)C)C1c1ccc(F)cc1 (stereo not drawn) do in these assays?
Arbovirus inh: -5; PERK inh: 1; WT yeast gro inh: 5

Results for O=C(O)c1cc([N+](=O)[O-])c(NCCC2=CCCCC2)c([N+](=O)[O-])c1 ?
Arbovirus inh: 15; ROMK primary: 0.32; PERK inh: 0; WT yeast gro inh: 27

What do the screens show for `N#C/C(=C\c1ccc(C#N)cc1)C(=O)c1ccccc1`?
PERK inh: 1

How did COCC(=O)NCCc1ccc(S(N)(=O)=O)cc1 do in these assays?
Arbovirus inh: -3; PERK inh: 0; WT yeast gro inh: 8

How did O=C(CCn1c(=O)c2ccccc2n(CC(=O)NCCC2=CCCCC2)c1=O)NCc1ccco1 do in these assays?
Arbovirus inh: -4; PERK inh: -1; WT yeast gro inh: -35

Results for COc1ccc(-c2csc(-c3ccc(C(=O)O)cc3)n2)cc1 ?
Arbovirus inh: 2; ROMK primary: -0.09; PERK inh: 1; WT yeast gro inh: 10

How did Cc1cc(C)c2c(N)c(C(=O)c3ccccc3)sc2n1 do in these assays?
ROMK primary: 0.29; PERK inh: 0
